Drawing on PubChem BioAssay (NCATS), this text covers Potency and activity change, negative = inhibition for 38 compounds.

Records with an inconclusive call do not appear. A call without a number means that no potency is given here. Activity calls are given as the source filed them. The call rests on the fitted dose curve; in most records, active means well fitted inhibition curve with a large enough effect; inconclusive means small, poorly fitted or top-dose-only effect; inactive means flat fitted curve, though single readings scatter.
Potency means the concentration at half of the fitted maximal effect.

In this test the test system is Zika virus NS2B-NS3 protease. As to the kind of experiment: Primary screen GU AMC qHTS for Zika virus inhibitors (AID 1347154). Further: nearly all actives have a fitted effect of over 70% in size. As to conditions: Zika NS2B-NS3 unlinked protease, AMC fluorogenic substrate; series mostly up to 54.1 µM. In short, it runs like this:
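Fluorogenic AMC-substrate cleavage by noncovalent NS2B-NS3 protease complex (25 nM, pH 8.0 Tris buffer with Tween 20) followed for 15 minutes at room temperature (~20% conversion). Percent inhibition from ex340/em450 signal change, fitted by 4-parameter Hill equation.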
Consider `CC(=O)N(c1onc(C)c1C)S(=O)(=O)c1ccc(N)cc1`, for which the Potency entry is “inactive”.

`Cc1coc2ccccc2c1=O`: the Potency result is “inactive”.

Take `CC1CN(c2cc3c(cc2F)c(=O)c(C(=O)O)cn3-c2ccc(F)cc2F)CCN1` (stereo not drawn): the activity change, negative = inhibition is -3.57% [at 4.99 µM] (inactive).

In the case of `O=[N+]([O-])c1cncn1CCN1CCOCC1`, the Potency result is “inactive”.

Turning to `NC(=O)COCCN1CCN(C(c2ccccc2)c2ccc(Cl)cc2)CC1` (stereo not drawn), the Potency result was “inactive”.

Consider `CCCCOCCOC(=O)c1cccnc1`, for which the Potency result is “inactive”.

On to `CC(NCCC(c1ccccc1)c1ccccc1)c1ccccc1` (stereo not drawn), for which the Potency entry is “inactive”.

`COC(=O)c1c(Cl)c(Cl)c(C(=O)OC)c(Cl)c1Cl`: the Potency entry was “inactive”.

With `Brc1ccccc1-c1ccccc1`, the Potency entry is “inactive”.

Regarding `Cc1sccc1Br`, the Potency entry is “inactive”.

Turning to `O=c1[nH]c(=O)n([C@H]2O[C@H](CO)[C@@H](O)[C@@H]2O)cc1/C=C\Br`, the Potency result was “inactive”.

With `CCN1CCN(c2cc(-c3ccc(F)cc3)c3c(n2)CCCCCC3)CC1`, the Potency result is “inactive”.

As to `CO/N=C(\C(=O)O)c1csc(NC(=O)CCl)n1`, the Potency entry was “inactive”.

For `COc1cc(C(=O)OC(COCCC(C)C)CN2CCOCC2)cc(OC)c1OC` (stereo not drawn), the Potency result is “inactive”.

Turning to `CC(C)C(=O)Nc1cccc(C(F)(F)F)c1`, the Potency result is “inactive”.

With `O=C(Oc1ccccc1)c1ccccc1O`, the Potency result is “inactive”.

Regarding `O=C(O)CCCC[P+](c1ccccc1)(c1ccccc1)c1ccccc1`, the Potency result was “inactive”.

On to `CCCN(CCC)C(=O)C(CCC(=O)OCCCN1CCN(CCOC(=O)Cc2c(C)n(C(=O)c3ccc(Cl)cc3)c3ccc(OC)cc23)CC1)NC(=O)c1ccccc1` (stereo not drawn), for which the Potency result is “inactive”.

On to `CC(C)C(C)(C)C(C)(C)C(C)(C)S`, for which the Potency result is “inactive”.

As for `CC(CCc1ccc2c(c1)OCO2)NN` (stereo not drawn), the Potency entry is “inactive”.

With `CC1c2ccccc2CN1NC(=O)c1ccc(Cl)c(S(N)(=O)=O)c1` (stereo not drawn), the Potency result is “inactive”.

In the case of `CCCC(=O)c1cc(O)c(O)cc1O`, the Potency was 5.62 µM (active).

For the compound `O=C(CS(=O)Cc1ccco1)NC/C=C\COc1cc(CN2CCCCC2)ccn1` (stereo not drawn), the Potency result was “inactive”.

For the compound `c1ccc(C(O[C@H]2CCCN(CCc3ccc4c(c3)OCO4)C2)c2ccccc2)cc1`, the Potency entry was “inactive”.

Take `CC(C)CCCC(C)NCCC(C)C` (stereo not drawn): the Potency result was “inactive”.

In the case of `O=C1c2ccccc2CCc2ccccc21`, the Potency result is “inactive”.

Take `COc1c(N2C[C@@H]3CCCN[C@@H]3C2)c(F)cc2c(=O)c(C(=O)O)cn(C3CC3)c12`: the Potency was 14.4 µM (active).

On to `CO[C@@H]1[C@@H](O[C@@H]2O[C@H](C)[C@@H](O[C@H]3C[C@@](C)(O)[C@@H](O)[C@H](C)O3)[C@H](N(C)C)[C@H]2O)[C@@H](CC=O)C[C@@H](C)[C@@H](O[C@@H]2CC[C@H](N(C)C)[C@@H](C)O2)/C=C/C=C/C[C@@H](C)OC(=O)C[C@H]1OC(C)=O`, for which the Potency result was “inactive”.

For `CCCCNc1ccc(C(=O)OCCN(CC)CC)cc1`, the Potency entry is “inactive”.

As for `CCc1cccc2c(CCO)c[nH]c12`, the Potency entry was “inactive”.

For `CC[N+]1(CC)CCC(=C(c2ccccc2)c2ccccc2)C1C` (stereo not drawn), the Potency result was “inactive”.

Take `CC(C)=CCNc1ncnc2c1ncn2[C@@H]1O[C@H](CO)[C@@H](O)[C@H]1O`: the Potency entry was “inactive”.

Consider `CC[C@@H]([C@H](C)O)n1ncn(-c2ccc(N3CCN(c4ccc(OC[C@@H]5CO[C@@](Cn6cncn6)(c6ccc(F)cc6F)C5)cc4)CC3)cc2)c1=O`, for which the Potency entry was “inactive”.

Take `CN1CCCN=C1/C=C/c1cccs1`: the Potency result was “inactive”.

`CN1Cc2cc(C(=O)N3CCC(C4CCNCC4)CC3)ccc2N[C@@H](CC(=O)O)C1=O`: the Potency result is “inactive”.

For the compound `C/C=C(/C(=C/C)c1ccc(OC(C)=O)cc1)c1ccc(OC(C)=O)cc1`, the Potency entry is “inactive”.

On to `Oc1cccc2[nH]ccc12`, for which the Potency result was “inactive”.

Consider `Cc1onc(-c2c(Cl)cccc2Cl)c1C(=O)Cl`, for which the Potency entry is “inactive”.
